# Of roughly 8,800 targets only a part is listed; those with a hit were picked by preference. About 0.5% of all pairs of compound and target were hits. A number with no mark means an inactive call.
# Compound: C1=CC=C(C=C1)[C@H](COC2=CC3=C(C=C2)NC(=O)N3)NC(=O)C4=CC=CN(C4=O)CC5=CC(=C(C=C5)F)F
# Experiment: log2 fold change, soluble protein after heating vs DMSO (PISA); higher = thermal stabilisation; K562 lysate, 10 uM; active = over 0.2 and 3.5 SD of the protein, either way, in both replicates (recomputed)
# In short: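 Dounce homogenisation of K562 pellets in PBS pH 7.4 with 1 mM MgCl2 produced a crude extract, used at 1 mg/mL protein. Exposure to 10 μM compound lasted 30 min, and aliquots were then heated for 3 min across 48°C-58°C, pooled and brought to 0.5% NP-40 at 4°C. The supernatant after 21,000xg for 90 min was quantified by TMTpro 16plex LC-MS/MS with channel sums equalised. Duplicate values are given as log-two fold change in thermal stability relative to solvent controls.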
# Sequence of UniProt Q9P1F3 (Q9P1F3 whole entry, looked up): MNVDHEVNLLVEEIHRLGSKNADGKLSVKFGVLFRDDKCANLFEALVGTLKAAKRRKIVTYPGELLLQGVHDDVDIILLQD
# Sequence of UniProt Q3SY69 (Q3SY69 whole entry, looked up): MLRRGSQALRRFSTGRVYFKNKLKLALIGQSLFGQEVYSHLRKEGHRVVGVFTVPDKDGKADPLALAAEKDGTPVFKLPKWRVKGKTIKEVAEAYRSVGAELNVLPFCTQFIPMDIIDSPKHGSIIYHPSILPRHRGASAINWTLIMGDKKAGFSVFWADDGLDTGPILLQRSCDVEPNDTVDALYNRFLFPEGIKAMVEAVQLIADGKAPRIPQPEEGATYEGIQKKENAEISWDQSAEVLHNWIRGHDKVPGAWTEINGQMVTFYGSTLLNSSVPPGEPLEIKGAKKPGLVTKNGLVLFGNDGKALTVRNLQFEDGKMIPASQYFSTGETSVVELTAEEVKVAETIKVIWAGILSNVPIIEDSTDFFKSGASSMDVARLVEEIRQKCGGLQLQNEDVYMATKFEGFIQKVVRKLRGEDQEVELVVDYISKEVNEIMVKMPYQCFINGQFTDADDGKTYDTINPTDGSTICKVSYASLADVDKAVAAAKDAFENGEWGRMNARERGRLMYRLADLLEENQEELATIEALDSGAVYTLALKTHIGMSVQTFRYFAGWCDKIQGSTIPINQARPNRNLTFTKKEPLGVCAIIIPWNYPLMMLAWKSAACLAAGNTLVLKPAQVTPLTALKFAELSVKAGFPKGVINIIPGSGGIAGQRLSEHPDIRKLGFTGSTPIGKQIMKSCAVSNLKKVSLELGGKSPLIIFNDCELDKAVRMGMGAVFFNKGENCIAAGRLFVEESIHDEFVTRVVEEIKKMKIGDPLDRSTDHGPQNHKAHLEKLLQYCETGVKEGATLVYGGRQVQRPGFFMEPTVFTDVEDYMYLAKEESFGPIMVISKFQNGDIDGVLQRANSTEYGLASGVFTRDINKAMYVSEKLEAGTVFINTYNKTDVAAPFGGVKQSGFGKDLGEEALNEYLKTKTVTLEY
# Sequence of UniProt Q8N8A2 (Q8N8A2 whole entry, looked up): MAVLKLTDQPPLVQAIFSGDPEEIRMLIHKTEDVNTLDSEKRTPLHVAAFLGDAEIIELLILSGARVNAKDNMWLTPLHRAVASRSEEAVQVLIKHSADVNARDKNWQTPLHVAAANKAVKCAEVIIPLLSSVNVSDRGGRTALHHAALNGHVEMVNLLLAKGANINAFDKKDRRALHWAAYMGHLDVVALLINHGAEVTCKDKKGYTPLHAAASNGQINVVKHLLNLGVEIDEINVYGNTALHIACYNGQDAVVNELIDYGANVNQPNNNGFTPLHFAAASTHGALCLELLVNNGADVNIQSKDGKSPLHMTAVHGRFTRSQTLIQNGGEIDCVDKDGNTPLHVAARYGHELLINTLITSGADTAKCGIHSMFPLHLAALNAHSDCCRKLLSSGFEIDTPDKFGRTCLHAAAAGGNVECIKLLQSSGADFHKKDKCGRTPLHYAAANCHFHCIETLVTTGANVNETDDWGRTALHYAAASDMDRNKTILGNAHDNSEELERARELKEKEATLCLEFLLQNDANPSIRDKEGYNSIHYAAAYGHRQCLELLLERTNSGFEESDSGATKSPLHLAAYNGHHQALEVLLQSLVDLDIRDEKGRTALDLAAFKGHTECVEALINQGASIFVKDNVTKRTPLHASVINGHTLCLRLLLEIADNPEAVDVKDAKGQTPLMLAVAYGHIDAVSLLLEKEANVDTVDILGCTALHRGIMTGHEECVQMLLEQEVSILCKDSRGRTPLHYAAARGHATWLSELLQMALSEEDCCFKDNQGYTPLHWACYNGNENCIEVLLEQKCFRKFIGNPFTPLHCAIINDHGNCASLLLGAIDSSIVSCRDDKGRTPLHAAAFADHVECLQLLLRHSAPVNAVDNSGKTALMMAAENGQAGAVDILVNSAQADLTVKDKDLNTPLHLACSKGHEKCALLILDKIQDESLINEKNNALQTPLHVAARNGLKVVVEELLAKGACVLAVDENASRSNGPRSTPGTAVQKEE
# Sequence of UniProt Q9BXX3 (Q9BXX3 whole entry, looked up): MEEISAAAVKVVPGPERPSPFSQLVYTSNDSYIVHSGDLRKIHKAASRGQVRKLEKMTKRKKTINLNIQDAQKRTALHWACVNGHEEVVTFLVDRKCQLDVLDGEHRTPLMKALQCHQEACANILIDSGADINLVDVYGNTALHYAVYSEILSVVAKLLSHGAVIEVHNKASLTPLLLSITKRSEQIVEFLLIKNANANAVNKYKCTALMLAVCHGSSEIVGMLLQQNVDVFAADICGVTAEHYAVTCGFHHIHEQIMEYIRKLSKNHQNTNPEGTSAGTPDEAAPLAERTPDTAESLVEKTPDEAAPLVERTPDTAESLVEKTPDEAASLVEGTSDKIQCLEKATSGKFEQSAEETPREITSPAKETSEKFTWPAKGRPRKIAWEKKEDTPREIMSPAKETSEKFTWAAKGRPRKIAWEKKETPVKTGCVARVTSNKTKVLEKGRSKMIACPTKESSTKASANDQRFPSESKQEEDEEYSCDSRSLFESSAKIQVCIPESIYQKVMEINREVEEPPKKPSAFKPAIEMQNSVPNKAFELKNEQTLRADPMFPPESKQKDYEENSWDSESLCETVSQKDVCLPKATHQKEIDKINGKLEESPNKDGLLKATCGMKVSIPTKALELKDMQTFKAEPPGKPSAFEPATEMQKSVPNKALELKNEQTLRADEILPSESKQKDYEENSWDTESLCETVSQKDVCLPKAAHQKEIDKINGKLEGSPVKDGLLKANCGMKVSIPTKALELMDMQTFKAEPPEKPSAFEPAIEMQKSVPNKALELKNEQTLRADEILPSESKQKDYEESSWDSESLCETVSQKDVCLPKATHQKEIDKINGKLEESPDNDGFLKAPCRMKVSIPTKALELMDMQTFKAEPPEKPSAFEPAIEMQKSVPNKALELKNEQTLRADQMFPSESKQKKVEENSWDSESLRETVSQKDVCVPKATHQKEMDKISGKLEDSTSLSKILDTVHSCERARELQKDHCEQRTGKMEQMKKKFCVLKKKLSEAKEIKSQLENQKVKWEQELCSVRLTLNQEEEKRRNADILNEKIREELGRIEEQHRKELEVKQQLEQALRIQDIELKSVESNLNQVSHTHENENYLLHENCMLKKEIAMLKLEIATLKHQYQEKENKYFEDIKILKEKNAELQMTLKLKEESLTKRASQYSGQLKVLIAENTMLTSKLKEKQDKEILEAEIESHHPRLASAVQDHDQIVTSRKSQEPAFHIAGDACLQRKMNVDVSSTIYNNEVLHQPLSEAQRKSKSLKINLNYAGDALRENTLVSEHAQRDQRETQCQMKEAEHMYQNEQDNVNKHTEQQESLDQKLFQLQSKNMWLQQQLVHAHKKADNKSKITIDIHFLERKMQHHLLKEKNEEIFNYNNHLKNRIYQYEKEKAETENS
# Sequence of UniProt Q04771 (Q04771 whole entry, looked up): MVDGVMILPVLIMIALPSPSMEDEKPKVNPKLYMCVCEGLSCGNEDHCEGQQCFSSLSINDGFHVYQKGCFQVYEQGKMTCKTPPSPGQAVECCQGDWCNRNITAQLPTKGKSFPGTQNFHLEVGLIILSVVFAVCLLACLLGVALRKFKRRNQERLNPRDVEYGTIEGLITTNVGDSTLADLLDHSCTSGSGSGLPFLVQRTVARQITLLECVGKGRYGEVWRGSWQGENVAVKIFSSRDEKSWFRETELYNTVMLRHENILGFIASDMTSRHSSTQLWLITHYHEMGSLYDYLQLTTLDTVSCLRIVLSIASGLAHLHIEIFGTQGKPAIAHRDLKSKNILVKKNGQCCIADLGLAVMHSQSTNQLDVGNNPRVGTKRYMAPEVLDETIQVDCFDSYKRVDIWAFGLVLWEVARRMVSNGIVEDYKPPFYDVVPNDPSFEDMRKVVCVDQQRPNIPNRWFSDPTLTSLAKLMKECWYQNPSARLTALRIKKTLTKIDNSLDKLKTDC
# Sequence of UniProt Q2VPB7 (Q2VPB7 whole entry, looked up): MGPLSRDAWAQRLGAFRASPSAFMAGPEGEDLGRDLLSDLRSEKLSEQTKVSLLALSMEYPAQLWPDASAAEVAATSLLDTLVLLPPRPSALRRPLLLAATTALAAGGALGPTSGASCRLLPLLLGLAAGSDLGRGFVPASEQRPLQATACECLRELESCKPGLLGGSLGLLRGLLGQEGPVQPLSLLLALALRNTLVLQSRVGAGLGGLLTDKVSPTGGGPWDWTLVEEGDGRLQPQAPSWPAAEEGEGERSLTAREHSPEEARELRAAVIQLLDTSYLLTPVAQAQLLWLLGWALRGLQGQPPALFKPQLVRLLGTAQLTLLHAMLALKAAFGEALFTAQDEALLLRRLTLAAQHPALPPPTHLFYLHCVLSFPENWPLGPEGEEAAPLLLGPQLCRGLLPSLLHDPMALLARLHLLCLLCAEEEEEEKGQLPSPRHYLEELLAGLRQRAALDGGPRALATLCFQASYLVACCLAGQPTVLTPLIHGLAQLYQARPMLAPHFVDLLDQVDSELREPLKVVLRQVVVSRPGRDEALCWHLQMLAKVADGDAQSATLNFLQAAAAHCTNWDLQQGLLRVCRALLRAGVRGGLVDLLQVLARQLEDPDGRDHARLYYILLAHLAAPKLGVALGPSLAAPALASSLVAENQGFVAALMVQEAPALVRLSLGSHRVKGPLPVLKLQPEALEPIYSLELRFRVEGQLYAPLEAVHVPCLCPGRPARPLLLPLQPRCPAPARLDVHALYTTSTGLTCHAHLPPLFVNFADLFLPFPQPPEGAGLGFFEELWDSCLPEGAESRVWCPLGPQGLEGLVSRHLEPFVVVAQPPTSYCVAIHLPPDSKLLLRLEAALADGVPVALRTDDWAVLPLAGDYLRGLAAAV
# Sequence of UniProt Q9BQI0 (Q9BQI0 whole entry, looked up): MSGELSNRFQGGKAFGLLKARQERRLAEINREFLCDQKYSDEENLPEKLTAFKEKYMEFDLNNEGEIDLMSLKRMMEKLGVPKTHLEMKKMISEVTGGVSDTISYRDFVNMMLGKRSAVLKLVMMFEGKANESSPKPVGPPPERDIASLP
# Sequence of UniProt P14621 (P14621 whole entry, looked up): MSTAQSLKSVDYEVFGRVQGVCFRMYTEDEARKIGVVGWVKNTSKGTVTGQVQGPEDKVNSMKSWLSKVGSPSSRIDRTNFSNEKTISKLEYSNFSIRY
row,Target,log2 fold change
1,ABCF2 isoform 2 (UniProt Q9UG63),-0.022
2,ANKRD44 isoform 2 (UniProt Q8N8A2),-0.032
3,AIF1L (UniProt Q9BQI0),0.072
4,ACVR1 (UniProt Q04771),-0.052
5,ALDH1L2 (UniProt Q3SY69),0.015
6,ANXA2 (UniProt H0YL33),0.079
7,ACYP2 (UniProt P14621),-0.061
8,AKAP8 (UniProt O43823),-0.02
9,AGGF1 (UniProt Q8N302),0.042
10,ABRACL (UniProt Q9P1F3),0.052
11,AP5B1 (UniProt Q2VPB7),0.079
12,ANKRD30A (UniProt Q9BXX3),-0.04
13,ANP32E isoform 3 (UniProt Q9BTT0),0.003
14,ANXA1 (UniProt P04083),-0.011
15,ABCD3 (UniProt P28288),0.178
16,ACLY isoform 2 (UniProt P53396),0.099
